Bioassay records (PubChem BioAssay)
ALOX12 inh: blocks human arachidonate 12S-lipoxygenase | purified 12hLO, xylenol orange hydroperoxide absorbance | AID 1671190 | Potency, µM (highest dose often 108 µM), for inactives: at the top dose activity change, negative = inhibition, most hits filed as inhibitors | 580,000 compounds, 1.1% hits | P18054
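Purified human 12hLO (150 nM final) in 25 mM Hepes, 0.01% Triton X-100, pH 7.0 was preincubated 15 min at room temperature with compound. Then 40 uM arachidonic acid was added, 30 min. Hydroperoxide was read by Fe-XO absorbance ratio 573/405 nm.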
PLK1 PBD inh: inhibitors of human PLK1 polo-box domain binding; 360,000 compounds, 2.8% hits; Plk1 PBD binding of FITC phosphopeptide, fluorescence polarization; P53350; AID 720504; Potency, µM, inactives show max response, negative = inhibition, actives largely listed as inhibitors; also: series mostly up to about 57 µM; nearly all actives have a fitted effect of over 65% in size
Target sequence (P53350 whole entry, looked up, the tested form may be a part): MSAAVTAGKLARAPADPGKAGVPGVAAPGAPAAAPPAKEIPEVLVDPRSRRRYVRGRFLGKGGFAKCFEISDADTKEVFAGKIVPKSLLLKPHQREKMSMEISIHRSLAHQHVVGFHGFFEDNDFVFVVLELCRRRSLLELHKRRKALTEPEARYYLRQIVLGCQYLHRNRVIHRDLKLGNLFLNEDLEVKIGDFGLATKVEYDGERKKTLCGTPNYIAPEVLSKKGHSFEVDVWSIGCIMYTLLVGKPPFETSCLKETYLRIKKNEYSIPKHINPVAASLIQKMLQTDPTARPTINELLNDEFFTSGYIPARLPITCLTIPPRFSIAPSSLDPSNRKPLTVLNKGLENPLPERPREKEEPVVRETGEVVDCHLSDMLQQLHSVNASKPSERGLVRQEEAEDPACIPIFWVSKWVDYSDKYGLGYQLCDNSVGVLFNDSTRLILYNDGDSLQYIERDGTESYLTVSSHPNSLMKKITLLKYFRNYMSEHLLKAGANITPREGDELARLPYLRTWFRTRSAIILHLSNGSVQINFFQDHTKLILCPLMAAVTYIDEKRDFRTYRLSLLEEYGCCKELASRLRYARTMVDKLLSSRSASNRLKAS
VDR inhibitor: inhibitors of human vitamin D receptor; P11473; 400,000 compounds, 0.93% hits; Potency, µM, without a hit: max response, negative = inhibition, most hits filed as inhibitors; VDR-SRC2-3 peptide fluorescence polarization, 2 h
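Measured by FP: displacement of SRC2-3 coactivator peptide from VDR by library compounds, following a two-hour ambient incubation.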
KAT2A inh: blocks human GCN5L2 histone acetyltransferase | Q92830 | GCN5L2 HAT assay, ThioGlo1 CoA-SH fluorescence | Potency, µM (series often up to 58.9 µM), inactives show at the top dose activity change, negative = inhibition, usual class: inhibitors | 390,000 compounds, 0.21% hits
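Fluorescence readout, Ex340nm/Em540nm: ThioGlo1 (50uM final) reacts with free CoA thiol released as 20nM GCN5L2 acetylates H3(1-25) peptide (75uM) using acetyl-CoA (70uM). Compound and enzyme sat 15 min beforehand; 20 min room-temperature reaction.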
An asterisk follows results filed as active; i = inactive; ? = inconclusive; . = not tested or not shown; [ ] = another dose, or the depositor's remark. Compounds with a hit are over-represented: about 3% of the library has one in this group of screens. Calls follow the shape of the dose curve; as a rule, active = well fitted curve in the direction sought with a large enough effect; inconclusive = small, poorly fitted or top-dose-only effect, or another doubt; inactive = no such curve, though single readings can be large; an effect the other way counts as inactive or inconclusive. % is scaled to controls: 0 for no effect and ±100 for the full control effect; potency is read from the fitted curve at half-maximal effect.

SMILES | ALOX12 inh | PLK1 PBD inh | VDR inhibitor | KAT2A inh
N#Cc1cccc(NC(=O)CSc2ccc3c4c(cccc24)C(=O)c2ccccc2-3)c1 | ? | ? | 3.3% | -6.0%
CCC(=O)Nc1ccc(OCc2nc3ccccc3s2)cc1 | ? | 16.8µM* | ? | -19.8%
CCSc1nc(=O)c2c(n1C)NC(=O)CC2c1cc(C)ccc1C (stereo not given) | -14.0% | . | . | .
CS/C(=N\S(=O)(=O)c1cccs1)NC(=O)CSc1nc2ccccc2s1 | ? | 10.6µM* | ? | ?
CCCCCCCC1(C)NC(=O)NC1=O (stereo not given) | 16.8% | -9.8% | 6.2% | -2.9%
COc1ccc(O)c(/C=C2/SC(=S)N(Cc3ccccc3)C2=O)c1 | 0.0% | -5.7% | ? | -10.4%
Cc1cc(S(=O)(=O)N(C)C)cc(NS(=O)(=O)c2cccc(Cl)c2Cl)c1C | 12.6% | . | . | .
N#Cc1c(SCC(=O)N2CCOCC2)nc(N2CCCC2)c2c1CCCC2 | -23.9% | . | . | .
CC(C)c1ccccc1NC(=O)CCc1ncc(-c2ccccc2)o1 | 2.5% | . | . | .
Cc1ccc(-c2cnc(CCC(=O)N(C)C(C)c3ccc(S(C)(=O)=O)cc3)o2)cc1C (stereo not given) | 23.8% | . | . | .
COc1ccc(NC(=O)Cc2cc(OC)c(OC)c(OC)c2)cc1NS(C)(=O)=O | 8.9% | . | . | .
COC(=O)c1cccc(COC(=O)c2cc(C(C)=O)c[nH]2)c1 | -1.5% | . | . | .
CCCCCn1nc(C(=O)Nc2ccc(F)cc2)c2ccccc2c1=O | -1.8% | . | . | .
Cn1cccc1Cc1nnc(SCC(=O)NCC2CCCO2)n1C (stereo not given) | -16.3% | 23.8µM* | -12.0% | -3.1%
CC(=O)OCC1OC(Oc2cc(OC(C)=O)c3c(=O)cc(-c4ccc(OC(C)=O)cc4)oc3c2)[C@@H](OC(C)=O)C(OC(C)=O)C1OC(C)=O (stereo not given in full) | . | . | 17.4% | -19.8%
S=C1NC[C@H](CC2CCCCC2)N1CCc1cccc2ccccc12 | 25.1µM* | -10.8% | 2.9% | -24.5%
O=C(c1cccc(Cl)c1)N1CCN(c2cn[nH]c(=O)c2Cl)CC1 | -14.1% | . | . | .
COc1ccccc1OCCNC(=O)c1ccc2[nH]c(C)c(C)c2c1 | 12.6% | . | . | .
CCN(CC)C(=O)c1csc(N2CCN(c3cccc(Cl)c3)CC2)n1 | 16.7% | . | . | .
N#Cc1ccc(Oc2cccc(C(=O)OCC(=O)c3ccccc3)c2)cc1C#N | -22.9% | . | . | .
Cc1ccc(C)c(NCC(=O)c2ccc(Cl)cc2)c1 | 35.5µM* | -2.8% | -12.0% | -7.1%
S=c1[nH]nc(COc2ccc(Cl)cc2)n1-c1ccc(Cl)cc1 | ? | ? | -7.3% | -27.3%
Cc1ccc(C2NC(=S)N3C(c4ccc(C)cc4)NC(=S)N23)cc1 (stereo not given) | ? | 2.0% | . | .
Cc1c(-c2ccccc2)sc(N)c1C(=O)N1CCOCC1 | ? | 23.8µM* | -4.3% | -1.1%
Cc1ccc(S(=O)(=O)/N=C2/NC(=O)/C(=C\c3ccccc3)S2)cc1 | 39.8µM* | 23.8µM* | 79.4µM* | ?
SMILES | ALOX12 inh | PLK1 PBD inh | VDR inhibitor | KAT2A inh
CC(=NCCc1ccccc1)C1=C(O)CCC1=O | -13.7% | -12.7% | -2.7% | -0.2%
Cc1nn(-c2cccc(Br)c2)c(C)c1[C@@H]1C=C[C@@H](NS(C)(=O)=O)C1 | 11.2µM* | . | . | .
CC(C)n1nnnc1SCC(=O)c1ccc2c(c1)OCCO2 | ? | 29.9µM* | 4.4% | 0.0%
CCn1c(=O)cc(OCC(=O)N2CCCC2)c2ccccc21 | 259.9% | 26.7µM* | -10.7% | -2.6%
NC(=O)C1CCN(C(=O)COC(=O)c2cc3ccccc3[nH]2)CC1 | 5.8% | . | . | .
Cc1ccsc1/C=C/C1=Cc2c(sc(N)c2C#N)C(C)(C)C1 | 17.8µM* | . | . | .
Cc1cc(-c2nnc(SCC(=O)Nc3ccccc3C(F)(F)F)n2N)n[nH]1 | 3.7% | 5.97µM* | ? | -3.7%
Cc1ccc(NC(=O)c2ccco2)cc1C | -12.2% | 21.2µM* | 10.8% | -1.7%
CC1Cc2cc(C(=O)c3cc4cc(Cl)ccc4o3)ccc2N1S(C)(=O)=O (stereo not given) | 15.7% | . | . | .
CN1CCN(C(=O)CN2C(=O)c3cccnc3Oc3ccc(Cl)cc32)CC1 | -3.5% | . | . | .
CCOCCCNCc1ccc(C)s1 | -2.2% | . | . | .
CCOC(=O)C1CCN(Cc2cccc(Oc3ccc(Cl)cc3)c2)CC1 | 1.41µM* | 6.8% | -3.4% | -6.6%
COc1ccc(Cn2c(C3CCN(C(=O)Cc4ccc(F)cc4)CC3)n[nH]c2=O)cc1 | 21.9% | . | . | .
C/C(=N/NC(N)=S)C1=CC(C)(C)CCC1 | 6.31µM* | . | . | .
CCc1ccccc1Nc1ccc(C(=O)O)cc1N | 14.4% | -10.1% | -8.6% | -4.7%
COc1ccc(C2(C(=O)NC3CCCc4c3[nH]c3ccccc43)CCOCC2)cc1 (stereo not given) | 35.5µM* | . | . | .
Cc1ccc(-n2c(Cl)c(Cl)nc(Cl)c2=O)cc1 | . | 2.67µM* | ? | -2.2%
O=C(CCNC(=O)c1ccco1)Nc1ccc(Cl)cc1 | ? | 29.9µM* | -15.5% | -5.3%
Cc1ccc(NC(=O)Nc2c(C)n(C)n(-c3ccccc3)c2=O)cc1C | 3.1% | 21.2µM* | ? | -1.2%
CC(Oc1cc2oc(=O)c3c(c2cc1Cl)CCCC3)C(=O)NCCN1CCOCC1 (stereo not given) | -15.0% | 23.8µM* | ? | -3.7%
OCCN1CCN(C(=S)c2ccc(Br)cc2)CC1 | -17.0% | 6.7µM* | -23.9% | 2.6%
COc1ccc(Oc2c(C)oc3cc(OC(=O)c4ccco4)ccc3c2=O)cc1 | 7.2% | . | . | .
CC(C)C(=O)/C(C#N)=C\c1ccc(OCc2ccccc2F)cc1 | 6.4% | . | . | .
CN(C)c1ccc(-c2cncnc2-n2ccnc2)cc1 | 39.8µM* | . | 44.7µM* | ?
CC(C)c1ccc(Nc2n[nH]c(=S)s2)cc1 | 6.31µM* | ? | . | .
SMILES | ALOX12 inh | PLK1 PBD inh | VDR inhibitor | KAT2A inh
Cc1ccc(C(C[N+](=O)[O-])c2c(-c3ccccc3O)[nH][nH]c2=O)cc1 (stereo not given) | 39.8µM* | ? | 22.4µM* | -6.0%
COc1ccc(CNC(=S)N/N=C(/C)c2ccccc2)cc1 | ? | -1.5% | -6.1% | -10.0%
O=C(c1ccco1)N1CCN(C/C=C/c2ccccc2)CC1 | 40.4% | 29.9µM* | -10.2% | -1.9%
CCOc1ccc(/C=C/C2=CC(C)(C)NC(=S)N2)cc1 | 39.8µM* | -9.0% | -20.4% | -1.8%
CCN(CCO)c1ccc(NC(=S)Nc2cccc(S(=O)(=O)N(C)C)c2)cc1 | -17.4% | 26.7µM* | ? | -3.4%
COc1cccc(NC(=O)CSc2nnc(-c3ccc(C)cc3)c(=O)[nH]2)c1 | 29.4% | . | . | .
CCn1nc(C(=O)OCC(=O)Nc2nc(-c3ccc(OC)cc3)cs2)c2ccccc2c1=O | ? | 26.7µM* | -5.6% | -5.8%
CCOC(=O)c1nc2ccccc2nc1N1CCN(c2cccc(C)c2C)CC1 | -14.0% | . | . | .
O=C(Cc1noc(C(=O)NCc2ccccc2Cl)n1)Nc1cccc2ncccc12 | -1.6% | . | . | .
COc1ccc(CN2CCC(n3nccc3NC(=O)C3CCCC3)CC2)cc1 | -17.3% | -2.7% | -8.0% | ?
COc1cccc(/C=C/c2nc(C#N)c(NCCCN3CCOCC3)o2)c1 | -27.9% | . | . | .
Cn1nc(C(=O)NC(c2ccccc2)c2cccs2)c2ccccc2c1=O (stereo not given) | -10.4% | . | . | .
Cc1cccc(NC(=O)CCN2CCN(Cc3cccc4ccccc34)CC2)c1 | 28.2µM* | . | . | .
O=C(c1ccccc1F)N1CCC2(CC1)CCN(Cc1cccs1)c1ccccc1O2 | -0.2% | . | . | .
